The full ranking holds about 13,000 compounds; the median of “IFI” is about 4, and the highest 2% start at about 17. The list comes from a sample in which the highest values are over-represented; it also holds similar structures and randomly drawn compounds.

The nature of the test: GSK_TCMDC: Inhibition Frequency Index (IFI). The number of non-kinase HTS assays where a compound showed > 50 % inhibition, expressed as a percentage of the number of such assays in which the compound was tested. It counts as functional.
Take `O=[N+]([O-])c1cccc(C(Nc2ccccn2)c2ccc3cccnc3c2O)c1` (stereo unspecified): the IFI was found to be 8.74%.
The value for `CC1(C)NC(N)=NC(=N)N1OCCOc1cccc(C(F)(F)F)c1` was 3.7%; that for `CC(C)N1CCN(C(CN2CCN(CCCOc3ccc4ccccc4c3)CC2)c2ccc(F)cc2)CC1` (stereo unspecified) was 9.85%.
In turn, `CC(C)Cn1cc(C2CCN(CCN3CCC(CNC(=O)c4ccc(-c5ccc(C(F)(F)F)cc5)cc4)CC3)CC2)c2ccccc21` displayed an IFI of 9.17%.
As for `Oc1ccc(CCCNc2nc(NCc3ccccc3-c3ccccc3)nc(NC3CCNCC3)n2)cc1`, the IFI was 15.2%.
The value for `Clc1ccc(OCCC2CCN(CCCCCCCN3CCC(CCOc4ccc(Cl)c(Cl)c4)CC3)CC2)cc1Cl` was 18.6%; that for `COc1ccc(NS(=O)(=O)c2ccc(C(=O)Nc3ccc(C(F)(F)F)cc3)cc2)cc1N1CCN(CC2CC2)CC1` was 2.1%.
The value for `CC1(C)N=C(NC(=O)Nc2ccc([N+](=O)[O-])cc2)N=C(N)N1OCc1cccc2ccccc12` was 1.46%.
The value for `CC(C)COc1ccc(Cl)cc1Cc1ccc(-c2nc3ccc(Br)cc3[nH]2)o1` was 19.8%.
For `CCC(C)Oc1ccc(CCCON2C(N)=NC(N)=NC2(C)C)cc1` (stereo unspecified), the IFI turned out to be 5.76%.
On to `N#Cc1ccc(-c2ccc(C(=O)NCCCCN3CCC(c4ccc5c(c4OCC(N)=O)CCCC5)CC3)cc2)cc1`, for which the IFI amounted to 3.54%.
The value for `Cc1ccccc1CN1CCCN(Cc2ccc(C(=O)Nc3ccc(C(C)(C)C)cc3)cc2)CC1` was 18.4%; that for `Cc1cccc2nc(-c3cccc(-c4ccc(NC(=O)c5ccncc5)cc4)c3)[nH]c12` was 4.42%; that for `Oc1ccc(CCCNc2nc(NCc3ccccc3-c3ccccc3)nc(N3CCNCC3)n2)cc1` was 14.9%.
`CN1CCN(Cc2ccc(-c3ccc4ncnc(Nc5ccc(OCc6ccccc6)cc5)c4c3)o2)CC1` came in with an IFI of 6.98%.
The value for `C=CCOc1ccc2ccccc2c1CNCCCCCCNCc1c(OCC=C)ccc2ccccc12` was 19.6%; that for `O=c1c(Br)ccccc1Br` was 11.6%; that for `Cc1cc(=NN=Cc2ccc(F)cc2)c2cc(F)ccc2[nH]1` was 2.86%.
The value for `O=C(Nc1cccc(C(F)(F)F)c1)Nc1ccc(Cl)c(C(F)(F)F)c1` was 16.7%; that for `Cc1cc(N[C@@H](Cc2ccccc2)C(=O)NCCOc2ccccc2)nc(NCC2CCCCC2)n1` was 16.7%; that for `O=C(Nc1ccc(C(F)(F)F)cc1)NC1CCN(CCCCCNC(=O)C2CC2c2ccc(Cl)c(Cl)c2)CC1` (stereo unspecified) was 11.1%.
The value for `Cc1nc(C)c(-c2ccc(C(F)(F)F)cc2)c(O)c1Br` was 0%; that for `CS(=O)(=O)c1ccc2c(c1)CCN(CCC1CCC(NC(=O)C(=Cc3ccc(Cl)cc3Cl)c3ccc(-c4ccccc4)cc3)CC1)CC2` (stereo unspecified) was 5.48%.
`CC(Cc1ccc(OCCN2CCN(c3ccccc3)CC2)cc1)NCC(O)c1cccc(Cl)c1F` (stereo unspecified) yielded an IFI of 12%.
The value for `Cc1noc(C)c1-c1ccc2c(Nc3ccc([N+](=O)[O-])cc3)c(C(N)=O)cnc2c1` was 1.63%; that for `NC(=O)c1cccc(C(=O)Nc2cccc(-c3ccc(-c4nc5cc(C(F)(F)F)ccc5[nH]4)cc3)c2)c1` was 6.67%.
The value for `CCCCN(CCCC)CCCCNc1c2ccc(Cl)cc2nc2ccc(OC)cc12` was 6.87%; that for `COc1ccc(C(=O)NC(Nc2ccc([N+](=O)[O-])cc2)C(Cl)(Cl)Cl)cc1` (stereo unspecified) was 13.4%.
Regarding `CN1CCc2cc(NS(=O)(=O)c3ccc(-c4ccc(Cl)cc4)cc3)c(OCCCN3CCCCC3)cc2CC1`, the IFI was 18.6%.
The value for `O=S(=O)(NCCN1CCCC1)c1cccc(-c2ccc(CNCc3ccccc3)cc2)c1` was 5.88%.
The value for `CN(C)CCn1c(=N)n(CC(O)c2ccc(Cl)c(Cl)c2)c2ccccc21` (stereo unspecified) was 2.21%; that for `Cc1cc(OCCCNc2nc(NCCc3ccc(O)cc3)nc(N3CCNCC3)n2)c(Cl)c(C)c1Cl` was 18.5%; that for `N=C(N)NN=Cc1ccccc1OCc1ccccc1Cl` was 6.72%.
In turn, `CCc1ccc(CN2CCC(CNC(=O)c3cc(-c4cccc(C(F)(F)F)c4)cs3)C2)cc1` (stereo unspecified) showed an IFI of 14%.
In the case of `Cc1cc(N[C@@H](Cc2ccccc2)C(=O)NCc2cccc(F)c2)nc(Nc2ccccc2)n1`, the IFI was 4.76%.
The value for `COc1ccc(-c2nccc(NC(=N)NCc3ccccc3)n2)cc1` was 10.7%; that for `N#Cc1cc(C(=O)c2cc(Cl)ccc2O)cn(-c2cccc(C(F)(F)F)c2)c1=O` was 7.44%.
For the compound `CC(C)N1CCC(N(Cc2ccc(-c3ccc(Cl)cc3)cc2)C(=O)Cn2c(CCc3cccc(F)c3F)nc(=O)c3ccccc32)CC1`, the IFI came out at 7.8%.
For `CSc1ccc2ccccc2c1CCNCCCCNCCc1c(SC)ccc2ccccc12`, the IFI was 17%.
The compound `O=C(NCC1CCC(CNCCc2ccccc2)CC1)Nc1ccc(Cl)c(Cl)c1` (stereo unspecified) returned an IFI of 0.72%.
The value for `Cc1ccc(CNC(=O)[C@H](Cc2ccccc2)Nc2cc(C)nc(NCC3CCCCC3)n2)cc1` was 24.3%; that for `O=c1sn(-c2csc3ccccc23)c2ccccc12` was 18.5%.
The value for `COc1ccc2nc(NC(N)=NC(=O)Nc3ccccc3)nc(C)c2c1` was 0.81%; that for `CN(C)CC(=O)Nc1ccc(-c2ccc3ccnc(N)c3c2)cc1` was 7.95%; that for `O=C1CCCN1CCCNCc1cccc(-c2cccc(-c3nc4cc(F)ccc4[nH]3)c2)c1` was 4.85%.
The compound `CCCc1cc(=O)[nH]c(-n2nc(C)cc2NC(=O)CC(c2ccccc2)c2ccccc2)n1` registered an IFI of 12.2%.
For the compound `CC(C)NCc1ccc(-c2ccc(NC(=O)c3cccc(C#N)c3)cc2)cc1`, the IFI stood at 8.16%.
Consider `O=C(Nc1ccc(Cl)cc1)c1cc(Cl)cc2nc(C(F)(F)F)[nH]c12`, for which the IFI was determined as 27.1%.
Compound `CN(C)CCCOc1ccc(CCNCc2cccc(Oc3ccc(Cl)cc3)c2)cc1` showed an IFI of 7.97%.
The value for `CCC(COCc1ccc(Cl)cc1)N(C)CCN(C)C(CC)COCc1ccc(Cl)cc1` (stereo unspecified) was 19.6%; that for `O=C(Nc1cccc(C(F)(F)F)c1)c1cccc2nc(C(F)(F)F)[nH]c12` was 16.4%.
The value for `CN(Cc1cccc(F)c1)C1CCN(c2cc(NC(=O)c3cccc(F)c3)ccn2)CC1` was 0%.
The value for `Oc1ccc(CCNc2nc(NCCCOc3ccccc3-c3cccnc3)nc(N3CCNCC3)n2)cc1` was 6.9%; that for `COc1ccccc1NC(=O)c1cc(C(=O)c2cc(Cl)ccc2O)cn(-c2ccccc2OC)c1=O` was 0.97%; that for `CCCOc1cc2c(cc1OCCC)C(C=Cc1ccc(Cl)cc1Cl)=NC(C)C2` (stereo unspecified) was 19%.
Compound `c1cc(CN2CCC(CCN3CCCCC3)CC2)cc(-c2cccc(-c3nc4ccccc4[nH]3)c2)c1` yielded an IFI of 5.56%.
